Some test systems named below: OVCAR-8 ovarian; OVCAR-5 ovarian; OVCAR-4 ovarian; SK-OV-3 ovarian; IGROV1 ovarian; OVCAR-3 ovarian; HS 578T breast; NCI/ADR-RES ovarian; RPMI-8226 leukemia.
Holding throughout (assay): NCI-60 one-dose screen, 48 h (100 = growth as untreated, 0 = no growth, -100 = all killed)
Holding throughout (conditions): 10 µM unless noted

The results in this text go back to PubChem BioAssay (NCI).

Each structure is given as a SMILES string. Compounds without any hit were thinned out: in the full panel of roughly 83,000, 20% have a hit.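 Step 1: grow cells in 96-well plates. Step 2: add test compound at a single concentration. Step 3: incubate 48 h. Step 4: record percent growth.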 Values without a mark were called inactive. Active and inactive are the calls of the source. Rule for the calls: active = growth percent below 10; inactive = the rest.

As for `COc1ccc(/C=C2\CN(Cc3cn(CCNc4ccnc5cc(Cl)ccc45)nn3)C/C(=C\c3ccc(OC)c(OC)c3)C2=O)cc1OC`, the growth in the assay with OVCAR-8 ovarian was -3.77% (active); in the assay with OVCAR-5 ovarian, 18.1%; in the assay on OVCAR-4 ovarian, 29.8%; in the assay with SK-OV-3 ovarian it was 4.28% (active); in the assay with IGROV1 ovarian, 7.35% (active); in the assay with OVCAR-3 ovarian it was -13.9% (active). Besides, the results for the growth in the assay on HS 578T breast and in the assay with NCI/ADR-RES ovarian were 23.4% and 103%, respectively.
On to `O=C(Nc1cccc(-n2cc(-c3ccncc3)c(-c3ccc(Cl)c(O)c3)n2)c1)c1ccccc1`, for which the growth is 60.5% in the assay with RPMI-8226 leukemia; 50.9% in the assay on OVCAR-8 ovarian; 115% with OVCAR-5 ovarian; 40.7% in the assay on OVCAR-4 ovarian; 88% with IGROV1 ovarian; 82.1% in the assay with OVCAR-3 ovarian. Moreover, the growth was 48.4% with HS 578T breast and 62.7% in the assay with NCI/ADR-RES ovarian.
Turning to `CCCOC(=O)n1cccc1`, the growth with RPMI-8226 leukemia is 110%; in the assay with OVCAR-8 ovarian it was 108%; in the assay on OVCAR-4 ovarian, 91.7%; with SK-OV-3 ovarian, 101%; in the assay with OVCAR-3 ovarian, 106%; with HS 578T breast, 105%. Moreover, the growth in the assay on NCI/ADR-RES ovarian is 102%.
Turning to `O=C(O)c1nc(-c2ccccc2)oc1N1CCOCC1`, the growth is 107% in the assay on RPMI-8226 leukemia; 93.2% in the assay on OVCAR-5 ovarian; 108% in the assay on OVCAR-4 ovarian; 92.7% in the assay on SK-OV-3 ovarian; 98.2% in the assay on IGROV1 ovarian; 105% in the assay on OVCAR-3 ovarian. Further, the growth was 86.3% in the assay with HS 578T breast and 96.6% with NCI/ADR-RES ovarian.
As for `Nc1cc2c(cc1C(=O)c1cccc(F)c1)OCCO2`, the growth in the assay with OVCAR-8 ovarian is 91.1%; in the assay on OVCAR-5 ovarian, 98.2%; in the assay on OVCAR-4 ovarian it was 105%; in the assay with SK-OV-3 ovarian it was 93.3%; in the assay with IGROV1 ovarian, 89.7%; in the assay with OVCAR-3 ovarian, 116%. In addition, the growth with HS 578T breast was 111%; in the assay on NCI/ADR-RES ovarian it was 97.9%.
Regarding `COc1cc(-c2nn(-c3cccc(NC(=O)Nc4cc(C(F)(F)F)cc(C(F)(F)F)c4)c3)cc2-c2ccncc2)ccc1Cl`, the growth with RPMI-8226 leukemia is -11.7% (active); in the assay on OVCAR-8 ovarian, -12.7% (active); in the assay with OVCAR-5 ovarian it was 16.3%; in the assay on OVCAR-4 ovarian, 17.2%; with IGROV1 ovarian, 19.9%; with OVCAR-3 ovarian, -57.9% (active). In addition, the growth in the assay with HS 578T breast is -25.8% (active); with NCI/ADR-RES ovarian it was 1.11% (active).
As to `CCN(CC)c1ccc(C(=N)c2ccc(N(CC)CC)cc2)cc1`, the growth is -8.61% (active) with OVCAR-8 ovarian; -22.1% (active) in the assay with OVCAR-5 ovarian; 12.7% in the assay with OVCAR-4 ovarian; -36.6% (active) in the assay with SK-OV-3 ovarian; -24.8% (active) in the assay with IGROV1 ovarian; -38.3% (active) in the assay with OVCAR-3 ovarian. Moreover, the growth was -47.2% (active) with HS 578T breast and -49.9% (active) with NCI/ADR-RES ovarian.
`COc1ccc(/C=C(\C#N)c2cc(OC)c3c(c2)OCO3)cc1`: the growth was 28.6% in the assay with RPMI-8226 leukemia; 24.3% in the assay with OVCAR-8 ovarian; 39% in the assay with OVCAR-4 ovarian; 8.7% (active) with SK-OV-3 ovarian; 16.3% in the assay with IGROV1 ovarian; -42.7% (active) in the assay on OVCAR-3 ovarian. The results for the growth in the assay on HS 578T breast and with NCI/ADR-RES ovarian were 28.5% and 7.74% (active), respectively.
Regarding `COC(=O)C(Sc1ccc(Cl)cc1)C1SC(=S)N(Cc2ccccc2)C1=O` (stereo not drawn), the growth in the assay on RPMI-8226 leukemia is 84.6%; with OVCAR-8 ovarian it was 101%; in the assay on OVCAR-5 ovarian, 118%; in the assay with SK-OV-3 ovarian, 108%; in the assay on OVCAR-3 ovarian, 105%; with HS 578T breast, 106%. Besides, in the assay with NCI/ADR-RES ovarian, the growth was 102%.
Regarding `O=C(NCCNc1nccc(-n2ccc3cccnc32)n1)c1ccc(C(F)(F)F)cc1`, the growth in the assay with OVCAR-5 ovarian is 106%; in the assay on OVCAR-4 ovarian it was 100%; in the assay on SK-OV-3 ovarian, 99.7%; with IGROV1 ovarian it was 103%; in the assay with OVCAR-3 ovarian, 109%; with HS 578T breast, 106%. For the same compound, in the assay on NCI/ADR-RES ovarian, the growth is 105%.
Take `COc1ccc(C2=Nn3c(nnc3-n3nc(C)cc3C)SC2)cc1`: the growth in the assay with RPMI-8226 leukemia is 20.9%; in the assay with OVCAR-5 ovarian, 48.7%; in the assay with OVCAR-4 ovarian, 61.1%; with SK-OV-3 ovarian, -3.05% (active); in the assay on IGROV1 ovarian it was 32.2%; in the assay on OVCAR-3 ovarian it was -47.9% (active). The growth was 7.5% (active) with HS 578T breast and 10.7% in the assay with NCI/ADR-RES ovarian.
`COc1cc(-c2nn(-c3cccc(NC(=O)c4cccc(C(F)(F)F)c4)c3)cc2-c2ccncc2)ccc1Cl`: the growth in the assay with OVCAR-8 ovarian is 11.8%; in the assay with OVCAR-5 ovarian, 49.3%; in the assay with OVCAR-4 ovarian it was 46.5%; with IGROV1 ovarian, 34%; with OVCAR-3 ovarian, -25.6% (active); in the assay on HS 578T breast, -5.69% (active). Further, the growth in the assay on NCI/ADR-RES ovarian was 2.75% (active).
Regarding `COc1ccc2c(c1)cn1c3ccc(OC)cc3[nH]c(=O)c21`, the growth was -37.8% (active) in the assay on RPMI-8226 leukemia; -47.4% (active) with OVCAR-8 ovarian; 21.3% in the assay on OVCAR-5 ovarian; 40.4% with OVCAR-4 ovarian; -54% (active) in the assay with IGROV1 ovarian; -2.47% (active) in the assay on NCI/ADR-RES ovarian.
For `O=c1cc/c(=N\Nc2ccccc2)c(=O)/c1=N/Nc1ccccc1`, the growth with OVCAR-8 ovarian was 109%; in the assay on OVCAR-5 ovarian, 107%; in the assay on OVCAR-4 ovarian, 107%; in the assay with SK-OV-3 ovarian, 109%; in the assay with IGROV1 ovarian, 60.1%; with NCI/ADR-RES ovarian it was 95.2%.
On to `COc1cccc(-c2cc3c(O)cc(C#N)cc3[nH]2)c1`, for which the growth in the assay with RPMI-8226 leukemia was 36.1%; in the assay on OVCAR-5 ovarian it was 94.7%; in the assay on OVCAR-4 ovarian it was 83.7%; with SK-OV-3 ovarian, 108%; in the assay with IGROV1 ovarian it was 103%; with OVCAR-3 ovarian it was 114%. For the same compound, the growth with HS 578T breast was 43.6%; in the assay with NCI/ADR-RES ovarian, 89.2%.
Turning to `Cc1cc(C)n(-c2nnc3n2N=C(c2ccc(-c4ccccc4)cc2)CS3)n1`, the growth in the assay on RPMI-8226 leukemia was 37.2%; in the assay with OVCAR-8 ovarian, 52.5%; with OVCAR-5 ovarian, 83.8%; with OVCAR-4 ovarian, 74.7%; in the assay on IGROV1 ovarian, 69.6%; in the assay with OVCAR-3 ovarian it was 15.6%. In addition, the growth is 49.2% in the assay on HS 578T breast and 35% in the assay with NCI/ADR-RES ovarian.
`COc1ccc(-c2cc3c(OC)c(OC)c(OC)cc3oc2=O)cc1`: the growth in the assay on RPMI-8226 leukemia is 54.6%; with OVCAR-5 ovarian, 74%; with OVCAR-4 ovarian, 81.3%; in the assay on SK-OV-3 ovarian, 67.1%; with IGROV1 ovarian, 61.6%; in the assay with OVCAR-3 ovarian, 5.53% (active). Besides, the results for the growth in the assay on HS 578T breast and in the assay on NCI/ADR-RES ovarian were 33.3% and 4.06% (active), respectively.
